Data taken from PubChem BioAssay AID1159580 (chemical genetic matrix, 2015).
Among all 5,500 compounds or so, about 2,000 (36%) were called active. Another 18% or so got no clear call; they are omitted. Rule as the data show it: active = normalized growth mostly below about 0.91 (no sharp cut-off); inconclusive = no clear call, values can overlap the other calls; inactive = mostly above about 0.92. This is one part of the list.

Test: chemical genetic growth profiling, strain panel (AID 1159580);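 also: tested at 20 µM; growth read once vehicle control cultures reached saturation at 30 °C; 1 = growth at the plate median or of vehicle wells; lower values mean less growth of the strain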
Settings: growth OD

Measured: normalized growth

CC(C)c1c(O)c(-c2cc3c(c(C(C)C)c2O)CCC2C(C)(C)CCC[C@]32C)cc2c1CCC1C(C)(C)CCC[C@]21C (some centres not stated)
inactive: S. cerevisiae deletion strains, locus YJR075W, strain HOC1, stronger effect = lower value 1.01 | S. cerevisiae deletion strains, locus YKL009W, strain mrt4, stronger effect = lower value 1.06 | S. cerevisiae deletion strains, locus YKL068W, stronger effect = lower value 1.01 | S. cerevisiae deletion strains, locus YKL085W, strain MDH1 (second series), stronger effect = lower value 1.07 | S. cerevisiae deletion strains, locus YKL085W, strain MDH1, stronger effect = lower value 1.07 | S. cerevisiae deletion strains, locus YKL160W, strain elf1, stronger effect = lower value 0.984 | S. cerevisiae deletion strains, locus YKL190W, strain CNB1, stronger effect = lower value 1.01 | S. cerevisiae deletion strains, locus YKR001C, strain vps1, stronger effect = lower value 1.03 | S. cerevisiae deletion strains, locus YKR026C, strain gcn3, stronger effect = lower value 0.993 | S. cerevisiae deletion strains, locus YKR091W, strain srl3, stronger effect = lower value 0.971 | S. cerevisiae deletion strains, locus YLL001W, strain dnm1, stronger effect = lower value 1.01 | S. cerevisiae deletion strains, locus YLL026W, stronger effect = lower value 0.997 | S. cerevisiae deletion strains, locus YLL041C, strain sdh2, stronger effect = lower value 1.02 | S. cerevisiae deletion strains, locus YLR027C, strain aat2, stronger effect = lower value 0.983 | S. cerevisiae deletion strains, locus YLR039C, strain RIC1, stronger effect = lower value 1.07 | S. cerevisiae deletion strains, locus YLR058C, strain SHM2, stronger effect = lower value 1.02 | S. cerevisiae deletion strains, locus YLR102C, strain apc9, stronger effect = lower value 1.02 | S. cerevisiae deletion strains, locus YLR113W, strain HOG1, stronger effect = lower value 0.996 | S. cerevisiae deletion strains, locus YLR221C, strain rsa3, stronger effect = lower value 1.02 | S. cerevisiae deletion strains, locus YLR258W, strain gsy2, stronger effect = lower value 0.974 | S. cerevisiae deletion strains, locus YLR262C, strain YPT6 (second series), stronger effect = lower value 0.987 | S. cerevisiae deletion strains, locus YLR262C, strain YPT6, stronger effect = lower value 1.05 | S. cerevisiae deletion strains, locus YLR268W, strain sec22, stronger effect = lower value 1.01 | S. cerevisiae deletion strains, locus YLR320W, strain mms22, stronger effect = lower value 1.02 | S. cerevisiae deletion strains, locus YLR330W, strain CHS5, stronger effect = lower value 1.01 | S. cerevisiae deletion strains, locus YLR342W, strain FKS1 (second series), stronger effect = lower value 1.04 | S. cerevisiae deletion strains, locus YLR342W, strain FKS1, stronger effect = lower value 0.99 | S. cerevisiae deletion strains, locus YLR357W, strain rsc2, stronger effect = lower value 0.976 | S. cerevisiae deletion strains, locus YLR370C, strain arc18, stronger effect = lower value 0.982 | S. cerevisiae deletion strains, locus YLR371W, strain rom2, stronger effect = lower value 1.02 | S. cerevisiae deletion strains, locus YLR384C, strain iki3, stronger effect = lower value 0.972 | S. cerevisiae deletion strains, locus YLR418C, strain cdc73, stronger effect = lower value 1.01 | S. cerevisiae deletion strains, locus YML016C, strain PPZ1, stronger effect = lower value 1.02 | S. cerevisiae deletion strains, locus YML032C, strain rad52, stronger effect = lower value 1.03 | S. cerevisiae deletion strains, locus YML120C, strain ndi1, stronger effect = lower value 1 | S. cerevisiae deletion strains, locus YML124C, strain tub3, stronger effect = lower value 1.01 | S. cerevisiae deletion strains, locus YMR058W, strain fet3, stronger effect = lower value 0.982 | S. cerevisiae deletion strains, locus YMR078C, strain ctf18, stronger effect = lower value 1.01 | S. cerevisiae deletion strains, locus YMR125W, strain sto1, stronger effect = lower value 0.968 | S. cerevisiae deletion strains, locus YMR129W, stronger effect = lower value 0.98 | S. cerevisiae deletion strains, locus YMR205C, strain PFK2, stronger effect = lower value 0.973 | S. cerevisiae deletion strains, locus YMR223W, strain ubp8, stronger effect = lower value 1.03 | S. cerevisiae deletion strains, locus YMR231W, strain pep5, stronger effect = lower value 1.04 | S. cerevisiae deletion strains, locus YMR263W, strain SAP30, stronger effect = lower value 1.02 | S. cerevisiae deletion strains, locus YMR307W, strain GAS1, stronger effect = lower value 1.03 | S. cerevisiae deletion strains, locus YNL067W, strain RPL9B, stronger effect = lower value 1.02 | S. cerevisiae deletion strains, locus YNL071W, strain lat1, stronger effect = lower value 0.995 | S. cerevisiae deletion strains, locus YNL128W, strain TEP1, stronger effect = lower value 1.01 | S. cerevisiae deletion strains, locus YNL153C, strain GIM3, stronger effect = lower value 0.998 | S. cerevisiae deletion strains, locus YNL183C, strain NPR1, stronger effect = lower value 0.946 | S. cerevisiae deletion strains, locus YNL209W, strain ssb2, stronger effect = lower value 0.986 | S. cerevisiae deletion strains, locus YNL233W, strain BNI4, stronger effect = lower value 0.999 | S. cerevisiae deletion strains, locus YNL248C, strain rpa49, stronger effect = lower value 0.953 | S. cerevisiae deletion strains, locus YNL250W, strain rad50, stronger effect = lower value 1.02 | S. cerevisiae deletion strains, locus YNL271C, strain bni1, stronger effect = lower value 1.03 | S. cerevisiae deletion strains, locus YNL298W, strain CLA4, stronger effect = lower value 1.03 | S. cerevisiae deletion strains, locus YNL307C, strain MCK1, stronger effect = lower value 1.04 | S. cerevisiae deletion strains, locus YNL322C, strain KRE1 (second series), stronger effect = lower value 0.963 | S. cerevisiae deletion strains, locus YNL322C, strain KRE1, stronger effect = lower value 1.02 | S. cerevisiae deletion strains, locus YNR049C, strain mso1, stronger effect = lower value 0.963 | S. cerevisiae deletion strains, locus YNR052C, strain pop2, stronger effect = lower value 1.02 | S. cerevisiae deletion strains, locus YOL006C, strain TOP1, stronger effect = lower value 1.06 | S. cerevisiae deletion strains, locus YOL012C, strain htz1 0.995 | S. cerevisiae deletion strains, locus YOL147C, strain pex11, stronger effect = lower value 1.01 | S. cerevisiae deletion strains, locus YOR001W, strain rrp6, stronger effect = lower value 1.02 | S. cerevisiae deletion strains, locus YOR061W, strain CKA2, stronger effect = lower value 1.02 | S. cerevisiae deletion strains, locus YOR069W, strain VPS5, stronger effect = lower value 1.01 | S. cerevisiae deletion strains, locus YOR070C, strain gyp1, stronger effect = lower value 0.989 | S. cerevisiae deletion strains, locus YOR080W, strain dia2, stronger effect = lower value 0.953 | S. cerevisiae deletion strains, locus YOR083W, strain WHI5, stronger effect = lower value 0.997 | S. cerevisiae deletion strains, locus YOR106W, strain vam3, stronger effect = lower value 0.985 | S. cerevisiae deletion strains, locus YOR136W, strain idh2, stronger effect = lower value 1.01 | S. cerevisiae deletion strains, locus YOR144C, strain elg1, stronger effect = lower value 1.01 | S. cerevisiae deletion strains, locus YOR184W, strain ser1, stronger effect = lower value 1.04 | S. cerevisiae deletion strains, locus YOR231W, strain MKK1, stronger effect = lower value 0.958 | S. cerevisiae deletion strains, locus YOR265W, strain rbl2, stronger effect = lower value 1 | S. cerevisiae deletion strains, locus YOR270C, strain vph1, stronger effect = lower value 1 | S. cerevisiae deletion strains, locus YOR290C, strain snf2, stronger effect = lower value 0.957 | S. cerevisiae deletion strains, locus YOR316C, strain cot1, stronger effect = lower value 1.02 | S. cerevisiae deletion strains, locus YPL051W, strain arl3, stronger effect = lower value 0.999 | S. cerevisiae deletion strains, locus YPL055C, strain LGE1, stronger effect = lower value 1.02 | S. cerevisiae deletion strains, locus YPL078C, strain atp4, stronger effect = lower value 0.986 | S. cerevisiae deletion strains, locus YPL106C, strain sse1, stronger effect = lower value 0.948 | S. cerevisiae deletion strains, locus YPL240C, strain hsp82, stronger effect = lower value 0.996 | S. cerevisiae deletion strains, locus YPL241C, strain CIN2, stronger effect = lower value 1.02 | S. cerevisiae deletion strains, locus YPL256C, strain CLN2, stronger effect = lower value 0.949 | S. cerevisiae deletion strains, locus YPR119W, strain clb2, stronger effect = lower value 1.01 | S. cerevisiae deletion strains, locus YPR141C, strain kar3, stronger effect = lower value 1.02 | S. cerevisiae deletion strains, locus YPR163C, strain tif3, stronger effect = lower value 1.01 | S. cerevisiae deletion strains, locus YPR167C, strain met16, stronger effect = lower value 1.02 | S. cerevisiae deletion strains, strain wtn01, stronger effect = lower value 1.02 | S. cerevisiae strains, strain wild type, stronger effect = lower value 1.02
